Measurements: PubChem BioAssay AID1159580 (chemical genetic matrix, 2015)
Several values for one entry are separate records, joined by “and”; a condition that tells them apart may be missing. Equal entries are not always repeated. Out of some 5,500 compounds screened, about 2,000 (36%) were called active. Not shown: some 18% with an inconclusive outcome. Rule as the data show it: active = normalized growth mostly below about 0.91 (no sharp cut-off); inconclusive = no clear call, values can overlap the other calls; inactive = mostly above about 0.92. The list shows a part of the results.

Assay: chemical genetic growth profiling, strain panel (AID 1159580);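 also: tested at 20 µM; growth read once vehicle control cultures reached saturation at 30 °C; 1 = growth at the plate median or of vehicle wells; lower values mean less growth of the strain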
Conditions: S. cerevisiae deletion strains, growth OD

Measured: normalized growth

CCN(CC)C(=O)c1cccc(C)c1
inactive: locus YAL013W, strain DEP1, stronger effect = lower value 1 | locus YAL021C, strain ccr4, stronger effect = lower value 1.03 | locus YAL026C, strain drs2, stronger effect = lower value 1.03 | locus YAL030W, strain snc1, stronger effect = lower value 1.04 | locus YBL061C, strain skt5, stronger effect = lower value 1.04 | locus YBR009C, strain hhf1, stronger effect = lower value 1.01 | locus YBR021W, strain FUR4, stronger effect = lower value 1.01 | locus YBR023C, strain chs3, stronger effect = lower value 1.03 | locus YBR171W, strain sec66, stronger effect = lower value 1.04 | locus YBR229C, strain ROT2, stronger effect = lower value 1.01 | locus YBR231C, strain swc5, stronger effect = lower value 1.05 | locus YBR279W, strain paf1, stronger effect = lower value 1.02 | locus YCL011C, strain gbp2, stronger effect = lower value 1.02 | locus YCL016C, strain dcc1, stronger effect = lower value 1.03 | locus YCL029C, strain bik1, stronger effect = lower value 0.992 | locus YCL069W, strain vba3, stronger effect = lower value 1.04 | locus YCR088W, strain abp1, stronger effect = lower value 1.04 | locus YDL005C, strain med2, stronger effect = lower value 1.03 | locus YDL035C, strain GPR1, stronger effect = lower value 1 | locus YDL040C, strain nat1, stronger effect = lower value 1.03 | locus YDL074C, strain BRE1, stronger effect = lower value 1.02 | locus YDL101C, strain DUN1, stronger effect = lower value 0.999 | locus YDL134C, strain PPH21, stronger effect = lower value 1.01 | locus YDL185W, strain tfp1, stronger effect = lower value 0.957 | locus YDL192W, strain arf1, stronger effect = lower value 0.996 | locus YDR001C, strain nth1, stronger effect = lower value 1.03 | locus YDR069C, strain doa4, stronger effect = lower value 1.02 | locus YDR101C, strain arx1, stronger effect = lower value 1 | locus YDR137W, strain rgp1, stronger effect = lower value 1.04 | locus YDR150W, strain NUM1, stronger effect = lower value 0.981 | locus YDR159W, strain sac3, stronger effect = lower value 1.05 | locus YDR162C, strain NBP2, stronger effect = lower value 0.972 | locus YDR195W, strain ref2 1.11 | locus YDR297W, strain sur2, stronger effect = lower value 1.03 | locus YDR318W, strain mcm21, stronger effect = lower value 1 | locus YDR334W, strain swr1, stronger effect = lower value 1.03 | locus YDR335W, strain msn5, stronger effect = lower value 1.03 | locus YDR388W, stronger effect = lower value 1.01 | locus YDR392W, strain spt3, stronger effect = lower value 1.05 | locus YDR502C, strain sam2, stronger effect = lower value 0.994 | locus YEL003W, strain gim4, stronger effect = lower value 1.02 | locus YEL037C, strain rad23, stronger effect = lower value 1.04 | locus YEL061C, strain CIN8 (second series), stronger effect = lower value 1.02 | locus YEL061C, strain CIN8, stronger effect = lower value 1.01 | locus YER015W, strain faa2, stronger effect = lower value 1.03 | locus YER016W, strain bim1, stronger effect = lower value 1.02 | locus YER110C, stronger effect = lower value 1.01 | locus YER111C, strain swi4, stronger effect = lower value 1.05 | locus YER155C, strain BEM2 (second series), stronger effect = lower value 1.07 | locus YER155C, strain BEM2, stronger effect = lower value 1.01 | locus YER167W, strain BCK2, stronger effect = lower value 1.03 | locus YFR010W, strain ubp6, stronger effect = lower value 1.03 | locus YGL078C, strain dbp3, stronger effect = lower value 0.997 | locus YGL086W, strain mad1, stronger effect = lower value 1 | locus YGL167C, strain pmr1, stronger effect = lower value 1.03 | locus YGL173C, strain kem1, stronger effect = lower value 1.01 | locus YGL227W, strain vid30, stronger effect = lower value 1.04 | locus YGL240W, strain doc1, stronger effect = lower value 1.03 | locus YGL248W, strain PDE1, stronger effect = lower value 1.01 | locus YGL253W, strain hxk2, stronger effect = lower value 1.02 | locus YGR078C, strain PAC10, stronger effect = lower value 0.98 | locus YGR135W, strain pre9, stronger effect = lower value 0.982 | locus YGR229C, strain SMI1, stronger effect = lower value 1.01 | locus YGR252W, strain gcn5, stronger effect = lower value 0.98 | locus YHR013C, strain ard1, stronger effect = lower value 1.1 | locus YHR027C, strain rpn1, stronger effect = lower value 1.02 | locus YHR030C, strain SLT2, stronger effect = lower value 1.01 and 0.932 | locus YHR079C, strain IRE1 (second series), stronger effect = lower value 1 | locus YHR079C, strain IRE1, stronger effect = lower value 0.977 | locus YHR094C, strain hxt1, stronger effect = lower value 0.997 | locus YHR129C, strain ARP1, stronger effect = lower value 1.02 | locus YHR142W, strain chs7, stronger effect = lower value 1.02 | locus YHR200W, strain rpn10, stronger effect = lower value 0.998 | locus YIL066C, strain RNR3, stronger effect = lower value 0.998 | locus YIL073C, strain SPO22, stronger effect = lower value 0.97 | locus YIL125W, strain kgd1, stronger effect = lower value 1 | locus YIR030C, strain dcg1, stronger effect = lower value 0.996 | locus YJL092W, strain hpr5, stronger effect = lower value 1.03 | locus YJL095W, strain BCK1 (second series), stronger effect = lower value 1.04 | locus YJL095W, strain BCK1, stronger effect = lower value 1.04 and 0.974 | locus YJL115W, strain asf1, stronger effect = lower value 1.06 | locus YJL129C, strain trk1, stronger effect = lower value 1.08 | locus YJL134W, strain LCB3, stronger effect = lower value 1 | locus YJL154C, strain vps35, stronger effect = lower value 1.03 | locus YJL164C, strain tpk1, stronger effect = lower value 1.02 | locus YJL166W, strain qcr8, stronger effect = lower value 1.02 | locus YJL168C, strain set2, stronger effect = lower value 1 | locus YJL187C, strain SWE1 (second series), stronger effect = lower value 0.994 | locus YJR043C, strain POL32, stronger effect = lower value 0.999 | locus YJR066W, strain TOR1, stronger effect = lower value 0.942 | locus YJR075W, strain HOC1, stronger effect = lower value 1.02
